# According to PubChem BioAssay (NCI):
# This is part of a sample that, as a whole, favours compounds with a hit. Of some 79,000 tested, about 15% had one in any assay. A number with no mark means an inactive call. The source made the active and inactive calls. Cut-off read from the data, not from the text of the source: active = growth inhibition above about 70%; inactive = the rest.
# Legend:
# [1] = NCI Yeast Anticancer Drug Screen. Data for the mlh1 strain (AID 171);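 note: 0% = growth of vehicle-treated control cultures of the same strain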; details: S. cerevisiae mlh1 strain growth inhibition, stronger effect = higher value
# How it was run: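 Measured: yeast growth. Reference: vehicle-treated controls. Organism: strain with a defined alteration affecting DNA damage repair or cell cycle control, treated with compound.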
# [2] = NCI Yeast Anticancer Drug Screen. Data for the sgs1 strain (AID 173);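 note: 0% = growth of vehicle-only control cultures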; details: S. cerevisiae sgs1 mutant, stronger effect = higher value
# How it was run: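 Each compound was added to cultures of the altered yeast strain. Growth was recorded, and inhibition was derived by comparison with vehicle controls.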
# [3] = NCI Yeast Anticancer Drug Screen. Data for the mlh1 rad18 strain (AID 175); details: S. cerevisiae mlh1 rad18 strain growth inhibition, stronger effect = higher value
# How it was run: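 Genetically defined yeast (DNA repair-deficient) exposed to compounds; growth inhibition determined relative to vehicle.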
# [4] = NCI Yeast Anticancer Drug Screen. Data for the rad18 strain (AID 177); details: S. cerevisiae rad18 mutant growth inhibition, stronger effect = higher value
# How it was run: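 Vehicle-treated cultures served as the baseline for scoring compound-induced growth inhibition in DNA-repair-mutant yeast.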
# [5] = NCI Yeast Anticancer Drug Screen. Data for the rad52 strain (AID 147);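 note: 0% = growth of vehicle-treated control cultures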; details: S. cerevisiae rad52 mutant growth inhibition, stronger effect = higher value
# How it was run: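 The repair-mutant yeast strain was incubated with compounds, then growth was read and inhibition derived relative to vehicle.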
# [6] = NCI Yeast Anticancer Drug Screen. Data for the wt1 strain (AID 149);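 note: 0% = growth of vehicle-treated wt1 cultures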; details: S. cerevisiae wt1 strain (SPY 50644) growth inhibition, stronger effect = higher value
# How it was run: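 Measured: growth of wt1 yeast under compound versus vehicle treatment, reported as inhibition.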
# [7] = NCI Yeast Anticancer Drug Screen. Data for the mgt1 strain (AID 153); details: S. cerevisiae mgt1 mutant growth inhibition, stronger effect = higher value
# How it was run: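 Vehicle-normalized growth inhibition is determined in mgt1 yeast, a strain selected for a defined alteration in DNA repair or cell cycle control.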
# [8] = NCI Yeast Anticancer Drug Screen. Data for the rad50 strain (AID 155);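 note: 0% = growth of vehicle-only cultures of the same strain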; details: S. cerevisiae rad50 strain growth inhibition, stronger effect = higher value
# How it was run: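 Growth of the mutant yeast was measured after compound exposure and referenced to vehicle-treated cultures.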
# [9] = NCI Yeast Anticancer Drug Screen. Data for the mec2-1 strain (AID 157); details: S. cerevisiae mec2-1 strain, stronger effect = higher value
# How it was run: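 Mutant yeast (mec2-1) grown with compound; growth inhibition relative to vehicle control reported.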
# [10] = NCI Yeast Anticancer Drug Screen. Data for the rad14 strain (AID 159);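 note: 0% = growth of vehicle-treated control cultures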; details: S. cerevisiae rad14 strain growth inhibition, stronger effect = higher value
# How it was run: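 Here, inhibition of yeast growth was measured after compound exposure, using a strain with a genetic defect in DNA damage repair and vehicle-treated cultures as the reference.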
# [11] = NCI Yeast Anticancer Drug Screen. Data for the sgs1 mgt1 strain (AID 161);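 note: 0% = growth of cultures given vehicle only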; details: S. cerevisiae sgs1 mgt1 strain, stronger effect = higher value
# How it was run: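 Compounds are added to genetically altered yeast, and growth is compared with cultures given vehicle alone to give percent inhibition.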
# [12] = NCI Yeast Anticancer Drug Screen. Data for the CLN2oe strain (AID 163);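 note: 0% = growth of vehicle-only control cultures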; details: S. cerevisiae CLN2oe strain, stronger effect = higher value
# How it was run: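 Compounds are applied to yeast harbouring a defined cell-cycle control change; reduced growth compared with vehicle-treated controls gives the value.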
# [13] = NCI Yeast Anticancer Drug Screen. Data for the cln2 rad14 strain (AID 165);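 note: 0% = growth equal to vehicle treated cultures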; details: S. cerevisiae cln2 rad14 strain, stronger effect = higher value
# How it was run: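 Readout is yeast growth inhibition versus vehicle-treated controls, using a strain with cln2 and rad14 alterations exposed to compound.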
# [14] = NCI Yeast Anticancer Drug Screen. Data for the bub3 strain (AID 167); details: S. cerevisiae bub3 mutant strain, stronger effect = higher value
# How it was run: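 Whole-cell yeast assay. The mutant strain was incubated with compounds, and growth inhibition was determined by comparison with vehicle-treated cells.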
# [15] = NCI Yeast Anticancer Drug Screen. Data for the wt2 strain (AID 169);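 note: 0% = growth of vehicle-treated yeast cultures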; details: S. cerevisiae wt2 strain growth inhibition, stronger effect = higher value
# How it was run: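 Against vehicle-treated controls, the growth of yeast exposed to each compound was compared, and the inhibition was recorded.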
# [16] = at 5.0 µM (retest, dose inferred, filed as 0.5)
# [17] = at 50.0 µM (retest, dose inferred, filed as 5.0)
smiles,measurement,setting,value
CSC1=NNC(SC)=NN1,growth inhibition,[1]; at 1.2 µM,-3%
same,growth inhibition,[1]; at 3.7 µM,17%
same,growth inhibition,[1]; at 11.0 µM,20%
same,growth inhibition,[1]; at 33.0 µM,62%
same,growth inhibition,[1]; at 100.0 µM,98% (active)
same,growth inhibition,[2]; at 1.2 µM,-5%
same,growth inhibition,[2]; at 3.7 µM,-11%
same,growth inhibition,[2]; at 11.0 µM,8%
same,growth inhibition,[2]; at 33.0 µM,75% (active)
same,growth inhibition,[2]; at 100.0 µM,98% (active)
same,growth inhibition,[3]; [16],44%
same,growth inhibition,[3]; [17],35%
same,growth inhibition,[3]; at 50.0 µM,39.4%
same,growth inhibition,[4]; at 1.2 µM,4%
same,growth inhibition,[4]; at 3.7 µM,13%
same,growth inhibition,[4]; at 11.0 µM,60%
same,growth inhibition,[4]; at 33.0 µM,93% (active)
same,growth inhibition,[4]; at 100.0 µM,98% (active)
O=C(O)C1CCCCC1c1c2ccc(=O)c(O)c-2oc2c(O)c(O)ccc12 (centres undefined),growth inhibition,[5]; at 1.2 µM,-18%
same,growth inhibition,[5]; at 3.7 µM,-26%
same,growth inhibition,[5]; at 11.0 µM,-20%
same,growth inhibition,[5]; at 33.0 µM,24%
same,growth inhibition,[5]; at 100.0 µM,79% (active)
same,growth inhibition,[6]; at 1.2 µM,-17%
same,growth inhibition,[6]; at 3.7 µM,-11%
same,growth inhibition,[6]; at 11.0 µM,-3%
same,growth inhibition,[6]; at 33.0 µM,32%
same,growth inhibition,[6]; at 100.0 µM,82% (active)
same,growth inhibition,[7]; at 1.2 µM,11%
same,growth inhibition,[7]; at 3.7 µM,10%
same,growth inhibition,[7]; at 11.0 µM,15%
same,growth inhibition,[7]; at 33.0 µM,53%
same,growth inhibition,[7]; at 100.0 µM,86% (active)
same,growth inhibition,[8]; at 1.2 µM,-12%
same,growth inhibition,[8]; at 3.7 µM,-22%
same,growth inhibition,[8]; [16],9%
same,growth inhibition,[8]; at 11.0 µM,-16%
same,growth inhibition,[8]; at 33.0 µM,28%
same,growth inhibition,[8]; [17],77% (active)
same,growth inhibition,[8]; at 50.0 µM,77.8% (active)
same,growth inhibition,[8]; at 100.0 µM,77% (active)
same,growth inhibition,[9]; at 1.2 µM,-38%
same,growth inhibition,[9]; at 3.7 µM,-32%
same,growth inhibition,[9]; [16],-7%
same,growth inhibition,[9]; at 11.0 µM,-13%
same,growth inhibition,[9]; at 33.0 µM,46%
same,growth inhibition,[9]; [17],80% (active)
same,growth inhibition,[9]; at 50.0 µM,82.1% (active)
same,growth inhibition,[9]; at 100.0 µM,85% (active)
same,growth inhibition,[10]; at 1.2 µM,-17%
same,growth inhibition,[10]; at 3.7 µM,-7%
same,growth inhibition,[10]; at 11.0 µM,-9%
same,growth inhibition,[10]; at 33.0 µM,19%
same,growth inhibition,[10]; at 100.0 µM,84% (active)
same,growth inhibition,[11]; [16],7%
same,growth inhibition,[11]; [17],80% (active)
same,growth inhibition,[11]; at 50.0 µM,59.4%
same,growth inhibition,[12]; at 1.2 µM,15%
same,growth inhibition,[12]; at 3.7 µM,28%
same,growth inhibition,[12]; at 11.0 µM,23%
same,growth inhibition,[12]; at 33.0 µM,67%
same,growth inhibition,[12]; at 100.0 µM,86% (active)
same,growth inhibition,[13]; [16],-21%
same,growth inhibition,[13]; [17],74% (active)
same,growth inhibition,[13]; at 50.0 µM,56.2%
same,growth inhibition,[14]; at 1.2 µM,0%
same,growth inhibition,[14]; at 3.7 µM,6%
same,growth inhibition,[14]; [16],-7%
same,growth inhibition,[14]; at 11.0 µM,12%
same,growth inhibition,[14]; at 33.0 µM,72% (active)
same,growth inhibition,[14]; [17],80% (active)
same,growth inhibition,[14]; at 50.0 µM,87.2% (active)
same,growth inhibition,[14]; at 100.0 µM,86% (active)
same,growth inhibition,[15]; at 1.2 µM,-32%
same,growth inhibition,[15]; at 3.7 µM,-23%
same,growth inhibition,[15]; at 11.0 µM,-25%
same,growth inhibition,[15]; at 33.0 µM,13%
same,growth inhibition,[15]; at 100.0 µM,73% (active)
same,growth inhibition,[1]; at 1.2 µM,-30%
same,growth inhibition,[1]; at 3.7 µM,-9%
same,growth inhibition,[1]; at 11.0 µM,-33%
same,growth inhibition,[1]; at 33.0 µM,38%
same,growth inhibition,[1]; at 100.0 µM,74% (active)
same,growth inhibition,[3]; [16],-3%
same,growth inhibition,[3]; [17],84% (active)
same,growth inhibition,[3]; at 50.0 µM,75.3% (active)
same,growth inhibition,[4]; at 1.2 µM,-8%
same,growth inhibition,[4]; at 3.7 µM,5%
same,growth inhibition,[4]; at 11.0 µM,2%
same,growth inhibition,[4]; at 33.0 µM,20%
same,growth inhibition,[4]; at 100.0 µM,80% (active)
CC(=O)Oc1ccc2c(c1)Cc1cc(N=C3C=CC(=O)O3)ccc1-2,growth inhibition,[5]; at 1.2 µM,14%
same,growth inhibition,[5]; at 3.7 µM,41%
same,growth inhibition,[5]; at 11.0 µM,98% (active)
same,growth inhibition,[5]; at 33.0 µM,98% (active)
same,growth inhibition,[5]; at 100.0 µM,94% (active)
same,growth inhibition,[6]; at 1.2 µM,2%
same,growth inhibition,[6]; at 3.7 µM,24%
same,growth inhibition,[6]; at 11.0 µM,96% (active)
same,growth inhibition,[6]; at 33.0 µM,99% (active)
same,growth inhibition,[6]; at 100.0 µM,96% (active)
same,growth inhibition,[7]; at 1.2 µM,9%
same,growth inhibition,[7]; at 3.7 µM,36%
same,growth inhibition,[7]; at 11.0 µM,99% (active)
same,growth inhibition,[7]; at 33.0 µM,99% (active)
same,growth inhibition,[7]; at 100.0 µM,96% (active)
same,growth inhibition,[8]; at 1.2 µM,9%
same,growth inhibition,[8]; at 3.7 µM,55%
same,growth inhibition,[8]; [16],43%
same,growth inhibition,[8]; at 11.0 µM,97% (active)
same,growth inhibition,[8]; at 33.0 µM,98% (active)
same,growth inhibition,[8]; [17],99% (active)
same,growth inhibition,[8]; at 50.0 µM,99.5% (active)
same,growth inhibition,[8]; at 100.0 µM,92% (active)
same,growth inhibition,[9]; at 1.2 µM,15%
same,growth inhibition,[9]; at 3.7 µM,37%
same,growth inhibition,[9]; [16],72% (active)
same,growth inhibition,[9]; at 11.0 µM,98% (active)
same,growth inhibition,[9]; at 33.0 µM,99% (active)
same,growth inhibition,[9]; [17],99% (active)
same,growth inhibition,[9]; at 50.0 µM,99.4% (active)
same,growth inhibition,[9]; at 100.0 µM,96% (active)
same,growth inhibition,[10]; at 1.2 µM,16%
same,growth inhibition,[10]; at 3.7 µM,42%
same,growth inhibition,[10]; at 11.0 µM,99% (active)
same,growth inhibition,[10]; at 33.0 µM,99% (active)
same,growth inhibition,[10]; at 100.0 µM,95% (active)
same,growth inhibition,[11]; [16],64%
same,growth inhibition,[11]; [17],99% (active)
same,growth inhibition,[11]; at 50.0 µM,99.6% (active)
same,growth inhibition,[13]; [16],19%
same,growth inhibition,[13]; [17],99% (active)
same,growth inhibition,[13]; at 50.0 µM,98.8% (active)
same,growth inhibition,[14]; at 1.2 µM,-8%
same,growth inhibition,[14]; at 3.7 µM,13%
same,growth inhibition,[14]; [16],31%
same,growth inhibition,[14]; at 11.0 µM,95% (active)
same,growth inhibition,[14]; at 33.0 µM,98% (active)
same,growth inhibition,[14]; [17],98% (active)
same,growth inhibition,[14]; at 50.0 µM,99.7% (active)
same,growth inhibition,[14]; at 100.0 µM,95% (active)
same,growth inhibition,[15]; at 1.2 µM,3%
same,growth inhibition,[15]; at 3.7 µM,36%
same,growth inhibition,[15]; at 11.0 µM,99% (active)
same,growth inhibition,[15]; at 33.0 µM,99% (active)
same,growth inhibition,[15]; at 100.0 µM,96% (active)
same,growth inhibition,[1]; at 1.2 µM,18%
same,growth inhibition,[1]; at 3.7 µM,51%
same,growth inhibition,[1]; at 11.0 µM,98% (active)
same,growth inhibition,[1]; at 33.0 µM,99% (active)
same,growth inhibition,[1]; at 100.0 µM,97% (active)
same,growth inhibition,[2]; at 1.2 µM,17%
same,growth inhibition,[2]; at 3.7 µM,56%
same,growth inhibition,[2]; at 11.0 µM,99% (active)
same,growth inhibition,[2]; at 33.0 µM,99% (active)
same,growth inhibition,[2]; at 100.0 µM,96% (active)
same,growth inhibition,[3]; [16],62%
same,growth inhibition,[3]; [17],99% (active)
same,growth inhibition,[3]; at 50.0 µM,85% (active)
same,growth inhibition,[4]; at 1.2 µM,15%
same,growth inhibition,[4]; at 3.7 µM,50%
same,growth inhibition,[4]; at 11.0 µM,97% (active)
same,growth inhibition,[4]; at 33.0 µM,98% (active)
same,growth inhibition,[4]; at 100.0 µM,96% (active)
